PubChem BioAssay AID1159580 (chemical genetic matrix, 2015)
The campaign covered roughly 5,500 compounds. About 2,000 (36%) were called active. About 18% were inconclusive and are not listed. Cut-off read from the data, not from the text of the source: active = normalized growth mostly below about 0.91 (no sharp cut-off); inconclusive = no clear call, values can overlap the other calls; inactive = mostly above about 0.92. The list shows a part of the results.

Test: chemical genetic growth profiling, strain panel (AID 1159580);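 note: tested at 20 µM; growth read once vehicle control cultures reached saturation at 30 °C; 1 = growth at the plate median or of vehicle wells; lower values mean less growth of the strain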
Details: growth OD

Measured: normalized growth

C[CH2][Hg][S]c1ccccc1C(=O)O
active: S. cerevisiae deletion strains, locus YJR075W, strain HOC1, active compounds read low 0.0601 | S. cerevisiae deletion strains, locus YKL009W, strain mrt4, active compounds read low 0.078 | S. cerevisiae deletion strains, locus YKL068W, active compounds read low 0.0532 | S. cerevisiae deletion strains, locus YKL085W, strain MDH1 (second series), active compounds read low 0.0507 | S. cerevisiae deletion strains, locus YKL085W, strain MDH1, active compounds read low 0.0507 | S. cerevisiae deletion strains, locus YKL160W, strain elf1, active compounds read low 0.0622 | S. cerevisiae deletion strains, locus YKL190W, strain CNB1, active compounds read low 0.0466 | S. cerevisiae deletion strains, locus YKR001C, strain vps1, active compounds read low 0.0606 | S. cerevisiae deletion strains, locus YKR026C, strain gcn3, active compounds read low 0.0601 | S. cerevisiae deletion strains, locus YKR091W, strain srl3, active compounds read low 0.0575 | S. cerevisiae deletion strains, locus YLL001W, strain dnm1, active compounds read low 0.058 | S. cerevisiae deletion strains, locus YLL026W, active compounds read low 0.0549 | S. cerevisiae deletion strains, locus YLL041C, strain sdh2, active compounds read low 0.0553 | S. cerevisiae deletion strains, locus YLR027C, strain aat2, active compounds read low 0.0538 | S. cerevisiae deletion strains, locus YLR039C, strain RIC1, active compounds read low 0.0815 | S. cerevisiae deletion strains, locus YLR058C, strain SHM2, active compounds read low 0.0473 | S. cerevisiae deletion strains, locus YLR102C, strain apc9, active compounds read low 0.0603 | S. cerevisiae deletion strains, locus YLR113W, strain HOG1, active compounds read low 0.153 | S. cerevisiae deletion strains, locus YLR221C, strain rsa3, active compounds read low 0.0597 | S. cerevisiae deletion strains, locus YLR258W, strain gsy2, active compounds read low 0.0592 | S. cerevisiae deletion strains, locus YLR262C, strain YPT6 (second series), active compounds read low 0.0742 | S. cerevisiae deletion strains, locus YLR262C, strain YPT6, active compounds read low 0.105 | S. cerevisiae deletion strains, locus YLR268W, strain sec22, active compounds read low 0.0621 | S. cerevisiae deletion strains, locus YLR320W, strain mms22, active compounds read low 0.0814 | S. cerevisiae deletion strains, locus YLR330W, strain CHS5, active compounds read low 0.0525 | S. cerevisiae deletion strains, locus YLR342W, strain FKS1 (second series), active compounds read low 0.0638 | S. cerevisiae deletion strains, locus YLR342W, strain FKS1, active compounds read low 0.0616 | S. cerevisiae deletion strains, locus YLR357W, strain rsc2, active compounds read low 0.112 | S. cerevisiae deletion strains, locus YLR370C, strain arc18, active compounds read low 0.0588 | S. cerevisiae deletion strains, locus YLR371W, strain rom2, active compounds read low 0.0587 | S. cerevisiae deletion strains, locus YLR384C, strain iki3, active compounds read low 0.0582 | S. cerevisiae deletion strains, locus YLR418C, strain cdc73, active compounds read low 0.0891 | S. cerevisiae deletion strains, locus YML016C, strain PPZ1, active compounds read low 0.0465 | S. cerevisiae deletion strains, locus YML032C, strain rad52, active compounds read low 0.0656 | S. cerevisiae deletion strains, locus YML120C, strain ndi1, active compounds read low 0.0572 | S. cerevisiae deletion strains, locus YML124C, strain tub3, active compounds read low 0.0558 | S. cerevisiae deletion strains, locus YMR058W, strain fet3, active compounds read low 0.0565 | S. cerevisiae deletion strains, locus YMR078C, strain ctf18, active compounds read low 0.0699 | S. cerevisiae deletion strains, locus YMR125W, strain sto1, active compounds read low 0.0708 | S. cerevisiae deletion strains, locus YMR129W, active compounds read low 0.0561 | S. cerevisiae deletion strains, locus YMR205C, strain PFK2, active compounds read low 0.0823 | S. cerevisiae deletion strains, locus YMR223W, strain ubp8, active compounds read low 0.0597 | S. cerevisiae deletion strains, locus YMR231W, strain pep5, active compounds read low 0.0664 | S. cerevisiae deletion strains, locus YMR263W, strain SAP30, active compounds read low 0.0559 | S. cerevisiae deletion strains, locus YMR307W, strain GAS1, active compounds read low 0.0969 | S. cerevisiae deletion strains, locus YNL067W, strain RPL9B, active compounds read low 0.0481 | S. cerevisiae deletion strains, locus YNL071W, strain lat1, active compounds read low 0.0589 | S. cerevisiae deletion strains, locus YNL128W, strain TEP1, active compounds read low 0.0596 | S. cerevisiae deletion strains, locus YNL153C, strain GIM3, active compounds read low 0.0483 | S. cerevisiae deletion strains, locus YNL183C, strain NPR1, active compounds read low 0.004 | S. cerevisiae deletion strains, locus YNL209W, strain ssb2, active compounds read low 0.057 | S. cerevisiae deletion strains, locus YNL233W, strain BNI4, active compounds read low 0.0515 | S. cerevisiae deletion strains, locus YNL248C, strain rpa49, active compounds read low 0.0737 | S. cerevisiae deletion strains, locus YNL250W, strain rad50, active compounds read low 0.0619 | S. cerevisiae deletion strains, locus YNL271C, strain bni1, active compounds read low 0.0596 | S. cerevisiae deletion strains, locus YNL298W, strain CLA4, active compounds read low 0.0571 | S. cerevisiae deletion strains, locus YNL307C, strain MCK1, active compounds read low 0.0641 | S. cerevisiae deletion strains, locus YNL322C, strain KRE1 (second series), active compounds read low 0.0632 | S. cerevisiae deletion strains, locus YNL322C, strain KRE1, active compounds read low 0.0468 | S. cerevisiae deletion strains, locus YNR049C, strain mso1, active compounds read low 0.0543 | S. cerevisiae deletion strains, locus YNR052C, strain pop2, active compounds read low 0.061 | S. cerevisiae deletion strains, locus YOL006C, strain TOP1, active compounds read low 0.0904 | S. cerevisiae deletion strains, locus YOL012C, strain htz1 0.178 | S. cerevisiae deletion strains, locus YOL147C, strain pex11, active compounds read low 0.0589 | S. cerevisiae deletion strains, locus YOR001W, strain rrp6, active compounds read low 0.0639 | S. cerevisiae deletion strains, locus YOR061W, strain CKA2, active compounds read low 0.0446 | S. cerevisiae deletion strains, locus YOR069W, strain VPS5, active compounds read low 0.0457 | S. cerevisiae deletion strains, locus YOR070C, strain gyp1, active compounds read low 0.0575 | S. cerevisiae deletion strains, locus YOR080W, strain dia2, active compounds read low 0.0641 | S. cerevisiae deletion strains, locus YOR083W, strain WHI5, active compounds read low 0.0608 | S. cerevisiae deletion strains, locus YOR106W, strain vam3, active compounds read low 0.0597 | S. cerevisiae deletion strains, locus YOR136W, strain idh2, active compounds read low 0.0686 | S. cerevisiae deletion strains, locus YOR144C, strain elg1, active compounds read low 0.0566 | S. cerevisiae deletion strains, locus YOR184W, strain ser1, active compounds read low 0.065 | S. cerevisiae deletion strains, locus YOR231W, strain MKK1, active compounds read low 0.125 | S. cerevisiae deletion strains, locus YOR265W, strain rbl2, active compounds read low 0.0558 | S. cerevisiae deletion strains, locus YOR270C, strain vph1, active compounds read low 0.0908 | S. cerevisiae deletion strains, locus YOR290C, strain snf2, active compounds read low 0.0723 | S. cerevisiae deletion strains, locus YOR316C, strain cot1, active compounds read low 0.0555 | S. cerevisiae deletion strains, locus YPL051W, strain arl3, active compounds read low 0.0607 | S. cerevisiae deletion strains, locus YPL055C, strain LGE1, active compounds read low 0.0725 | S. cerevisiae deletion strains, locus YPL078C, strain atp4, active compounds read low 0.0632 | S. cerevisiae deletion strains, locus YPL106C, strain sse1, active compounds read low 0.0983 | S. cerevisiae deletion strains, locus YPL240C, strain hsp82, active compounds read low 0.0533 | S. cerevisiae deletion strains, locus YPL241C, strain CIN2, active compounds read low 0.0538 | S. cerevisiae deletion strains, locus YPL256C, strain CLN2, active compounds read low 0.135 | S. cerevisiae deletion strains, locus YPR119W, strain clb2, active compounds read low 0.0599 | S. cerevisiae deletion strains, locus YPR141C, strain kar3, active compounds read low 0.0633 | S. cerevisiae deletion strains, locus YPR163C, strain tif3, active compounds read low 0.0679 | S. cerevisiae deletion strains, locus YPR167C, strain met16, active compounds read low 0.0597 | S. cerevisiae deletion strains, strain wtn01, active compounds read low 0.0565 | S. cerevisiae strains, strain wild type, active compounds read low 0.0464
